Data reported in PubChem BioAssay AID1159580 (chemical genetic matrix, 2015).
Screen size: about 5,500 compounds; about 2,000 (36%) were called active. Roughly 18% stayed inconclusive and do not appear here. Cut-off read from the data, not from the text of the source: active = normalized growth mostly below about 0.91 (no sharp cut-off); inconclusive = no clear call, values can overlap the other calls; inactive = mostly above about 0.92. This is one part of the list.

Experiment: chemical genetic growth profiling, strain panel (AID 1159580);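 note: tested at 20 µM; growth read once vehicle control cultures reached saturation at 30 °C; 1 = growth at the plate median or of vehicle wells; lower values mean less growth of the strain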
Conditions: growth OD

Measured: normalized growth

NCCCN
inactive: S. cerevisiae deletion strains, locus YJR066W, strain TOR1, active compounds read low 0.933 | S. cerevisiae deletion strains, locus YKL009W, strain mrt4, active compounds read low 1.02 | S. cerevisiae deletion strains, locus YKL068W, active compounds read low 0.985 | S. cerevisiae deletion strains, locus YKL085W, strain MDH1 (second series), active compounds read low 0.984 | S. cerevisiae deletion strains, locus YKL085W, strain MDH1, active compounds read low 0.984 | S. cerevisiae deletion strains, locus YKL160W, strain elf1, active compounds read low 1.02 | S. cerevisiae deletion strains, locus YKL190W, strain CNB1, active compounds read low 0.999 | S. cerevisiae deletion strains, locus YKR001C, strain vps1, active compounds read low 1.01 | S. cerevisiae deletion strains, locus YKR026C, strain gcn3, active compounds read low 0.986 | S. cerevisiae deletion strains, locus YKR091W, strain srl3, active compounds read low 0.998 | S. cerevisiae deletion strains, locus YLL001W, strain dnm1, active compounds read low 1 | S. cerevisiae deletion strains, locus YLL026W, active compounds read low 0.988 | S. cerevisiae deletion strains, locus YLL041C, strain sdh2, active compounds read low 0.987 | S. cerevisiae deletion strains, locus YLR027C, strain aat2, active compounds read low 1 | S. cerevisiae deletion strains, locus YLR039C, strain RIC1, active compounds read low 1.09 | S. cerevisiae deletion strains, locus YLR058C, strain SHM2, active compounds read low 1 | S. cerevisiae deletion strains, locus YLR102C, strain apc9, active compounds read low 0.988 | S. cerevisiae deletion strains, locus YLR113W, strain HOG1, active compounds read low 1.05 | S. cerevisiae deletion strains, locus YLR221C, strain rsa3, active compounds read low 0.959 | S. cerevisiae deletion strains, locus YLR258W, strain gsy2, active compounds read low 0.992 | S. cerevisiae deletion strains, locus YLR262C, strain YPT6 (second series), active compounds read low 1.02 | S. cerevisiae deletion strains, locus YLR262C, strain YPT6, active compounds read low 1.14 | S. cerevisiae deletion strains, locus YLR268W, strain sec22, active compounds read low 0.979 | S. cerevisiae deletion strains, locus YLR320W, strain mms22, active compounds read low 0.983 | S. cerevisiae deletion strains, locus YLR330W, strain CHS5, active compounds read low 0.993 | S. cerevisiae deletion strains, locus YLR342W, strain FKS1 (second series), active compounds read low 1.02 | S. cerevisiae deletion strains, locus YLR342W, strain FKS1, active compounds read low 0.994 | S. cerevisiae deletion strains, locus YLR357W, strain rsc2, active compounds read low 0.978 | S. cerevisiae deletion strains, locus YLR370C, strain arc18, active compounds read low 0.967 | S. cerevisiae deletion strains, locus YLR371W, strain rom2, active compounds read low 0.961 | S. cerevisiae deletion strains, locus YLR384C, strain iki3, active compounds read low 0.993 | S. cerevisiae deletion strains, locus YLR418C, strain cdc73, active compounds read low 1.03 | S. cerevisiae deletion strains, locus YML016C, strain PPZ1, active compounds read low 0.994 | S. cerevisiae deletion strains, locus YML032C, strain rad52, active compounds read low 1.02 | S. cerevisiae deletion strains, locus YML120C, strain ndi1, active compounds read low 0.992 | S. cerevisiae deletion strains, locus YML124C, strain tub3, active compounds read low 0.99 | S. cerevisiae deletion strains, locus YMR058W, strain fet3, active compounds read low 0.994 | S. cerevisiae deletion strains, locus YMR078C, strain ctf18, active compounds read low 0.972 | S. cerevisiae deletion strains, locus YMR125W, strain sto1, active compounds read low 0.97 | S. cerevisiae deletion strains, locus YMR129W, active compounds read low 0.991 | S. cerevisiae deletion strains, locus YMR205C, strain PFK2, active compounds read low 1.02 | S. cerevisiae deletion strains, locus YMR223W, strain ubp8, active compounds read low 1.01 | S. cerevisiae deletion strains, locus YMR231W, strain pep5, active compounds read low 0.946 | S. cerevisiae deletion strains, locus YMR307W, strain GAS1, active compounds read low 1.1 | S. cerevisiae deletion strains, locus YNL067W, strain RPL9B, active compounds read low 1.01 | S. cerevisiae deletion strains, locus YNL071W, strain lat1, active compounds read low 0.985 | S. cerevisiae deletion strains, locus YNL183C, strain NPR1, active compounds read low 0.969 | S. cerevisiae deletion strains, locus YNL209W, strain ssb2, active compounds read low 0.993 | S. cerevisiae deletion strains, locus YNL233W, strain BNI4, active compounds read low 1.01 | S. cerevisiae deletion strains, locus YNL248C, strain rpa49, active compounds read low 0.993 | S. cerevisiae deletion strains, locus YNL250W, strain rad50, active compounds read low 0.979 | S. cerevisiae deletion strains, locus YNL271C, strain bni1, active compounds read low 0.99 | S. cerevisiae deletion strains, locus YNL298W, strain CLA4, active compounds read low 1.01 | S. cerevisiae deletion strains, locus YNL307C, strain MCK1, active compounds read low 0.985 | S. cerevisiae deletion strains, locus YNL322C, strain KRE1 (second series), active compounds read low 0.962 | S. cerevisiae deletion strains, locus YNL322C, strain KRE1, active compounds read low 0.996 | S. cerevisiae deletion strains, locus YNR049C, strain mso1, active compounds read low 0.988 | S. cerevisiae deletion strains, locus YNR052C, strain pop2, active compounds read low 0.992 | S. cerevisiae deletion strains, locus YOL006C, strain TOP1, active compounds read low 1.08 | S. cerevisiae deletion strains, locus YOL012C, strain htz1 0.761 | S. cerevisiae deletion strains, locus YOL147C, strain pex11, active compounds read low 0.997 | S. cerevisiae deletion strains, locus YOR001W, strain rrp6, active compounds read low 0.951 | S. cerevisiae deletion strains, locus YOR061W, strain CKA2, active compounds read low 0.997 | S. cerevisiae deletion strains, locus YOR069W, strain VPS5, active compounds read low 0.993 | S. cerevisiae deletion strains, locus YOR070C, strain gyp1, active compounds read low 0.999 | S. cerevisiae deletion strains, locus YOR080W, strain dia2, active compounds read low 0.97 | S. cerevisiae deletion strains, locus YOR083W, strain WHI5, active compounds read low 1.02 | S. cerevisiae deletion strains, locus YOR106W, strain vam3, active compounds read low 0.995 | S. cerevisiae deletion strains, locus YOR136W, strain idh2, active compounds read low 0.974 | S. cerevisiae deletion strains, locus YOR144C, strain elg1, active compounds read low 0.993 | S. cerevisiae deletion strains, locus YOR184W, strain ser1, active compounds read low 1.01 | S. cerevisiae deletion strains, locus YOR231W, strain MKK1, active compounds read low 0.987 | S. cerevisiae deletion strains, locus YOR265W, strain rbl2, active compounds read low 0.99 | S. cerevisiae deletion strains, locus YOR270C, strain vph1, active compounds read low 0.974 | S. cerevisiae deletion strains, locus YOR290C, strain snf2, active compounds read low 0.991 | S. cerevisiae deletion strains, locus YOR316C, strain cot1, active compounds read low 0.987 | S. cerevisiae deletion strains, locus YPL051W, strain arl3, active compounds read low 0.984 | S. cerevisiae deletion strains, locus YPL078C, strain atp4, active compounds read low 1 | S. cerevisiae deletion strains, locus YPL106C, strain sse1, active compounds read low 0.996 | S. cerevisiae deletion strains, locus YPL240C, strain hsp82, active compounds read low 0.986 | S. cerevisiae deletion strains, locus YPL241C, strain CIN2, active compounds read low 1 | S. cerevisiae deletion strains, locus YPL256C, strain CLN2, active compounds read low 0.988 | S. cerevisiae deletion strains, locus YPR119W, strain clb2, active compounds read low 0.986 | S. cerevisiae deletion strains, locus YPR141C, strain kar3, active compounds read low 0.985 | S. cerevisiae deletion strains, locus YPR163C, strain tif3, active compounds read low 0.986 | S. cerevisiae deletion strains, locus YPR167C, strain met16, active compounds read low 0.999 | S. cerevisiae deletion strains, strain wtn01, active compounds read low 0.96 | S. cerevisiae strains, strain wild type, active compounds read low 1
